According to PubChem BioAssay AID1159580 (chemical genetic matrix, 2015):
Out of some 5,500 compounds screened, about 2,000 (36%) were called active. About 18% were inconclusive and are not listed. Cut-off read from the data, not from the text of the source: active = normalized growth mostly below about 0.91 (no sharp cut-off); inconclusive = no clear call, values can overlap the other calls; inactive = mostly above about 0.92. The list shows a part of the results.

Test: chemical genetic growth profiling, strain panel (AID 1159580);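 note: tested at 20 µM; growth read once vehicle control cultures reached saturation at 30 °C; 1 = growth at the plate median or of vehicle wells; lower values mean less growth of the strain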
Conditions: growth OD

Measured: normalized growth

NC(=NCCC[C@H](N)C(=O)O)NC(CCC(=O)O)C(=O)O (stereo partly drawn)
inactive: S. cerevisiae deletion strains, locus YAL021C, strain ccr4, stronger effect = lower value 1 | S. cerevisiae deletion strains, locus YAL026C, strain drs2, stronger effect = lower value 1 | S. cerevisiae deletion strains, locus YAL030W, strain snc1, stronger effect = lower value 1 | S. cerevisiae deletion strains, locus YBL061C, strain skt5, stronger effect = lower value 1.01 | S. cerevisiae deletion strains, locus YBR009C, strain hhf1, stronger effect = lower value 1 | S. cerevisiae deletion strains, locus YBR021W, strain FUR4, stronger effect = lower value 1.02 | S. cerevisiae deletion strains, locus YBR023C, strain chs3, stronger effect = lower value 1.01 | S. cerevisiae deletion strains, locus YBR171W, strain sec66, stronger effect = lower value 1.02 | S. cerevisiae deletion strains, locus YBR229C, strain ROT2, stronger effect = lower value 1.01 | S. cerevisiae deletion strains, locus YBR231C, strain swc5, stronger effect = lower value 1.01 | S. cerevisiae deletion strains, locus YBR279W, strain paf1, stronger effect = lower value 0.998 | S. cerevisiae deletion strains, locus YCL011C, strain gbp2, stronger effect = lower value 1.01 | S. cerevisiae deletion strains, locus YCL016C, strain dcc1, stronger effect = lower value 1.01 | S. cerevisiae deletion strains, locus YCL029C, strain bik1, stronger effect = lower value 1.03 | S. cerevisiae deletion strains, locus YCL061C, strain MRC1, stronger effect = lower value 0.998 | S. cerevisiae deletion strains, locus YCL069W, strain vba3, stronger effect = lower value 1.01 | S. cerevisiae deletion strains, locus YCR088W, strain abp1, stronger effect = lower value 1.01 | S. cerevisiae deletion strains, locus YDL005C, strain med2, stronger effect = lower value 1.01 | S. cerevisiae deletion strains, locus YDL035C, strain GPR1, stronger effect = lower value 1.02 | S. cerevisiae deletion strains, locus YDL040C, strain nat1, stronger effect = lower value 1.01 | S. cerevisiae deletion strains, locus YDL074C, strain BRE1, stronger effect = lower value 1.05 | S. cerevisiae deletion strains, locus YDL101C, strain DUN1, stronger effect = lower value 1.01 | S. cerevisiae deletion strains, locus YDL185W, strain tfp1, stronger effect = lower value 1.01 | S. cerevisiae deletion strains, locus YDL192W, strain arf1, stronger effect = lower value 1.02 | S. cerevisiae deletion strains, locus YDR001C, strain nth1, stronger effect = lower value 1.01 | S. cerevisiae deletion strains, locus YDR069C, strain doa4, stronger effect = lower value 1.01 | S. cerevisiae deletion strains, locus YDR101C, strain arx1, stronger effect = lower value 1.04 | S. cerevisiae deletion strains, locus YDR137W, strain rgp1, stronger effect = lower value 0.992 | S. cerevisiae deletion strains, locus YDR159W, strain sac3, stronger effect = lower value 1.01 | S. cerevisiae deletion strains, locus YDR162C, strain NBP2, stronger effect = lower value 0.977 | S. cerevisiae deletion strains, locus YDR195W, strain ref2 0.974 | S. cerevisiae deletion strains, locus YDR297W, strain sur2, stronger effect = lower value 1.01 | S. cerevisiae deletion strains, locus YDR318W, strain mcm21, stronger effect = lower value 1 | S. cerevisiae deletion strains, locus YDR334W, strain swr1, stronger effect = lower value 1.01 | S. cerevisiae deletion strains, locus YDR335W, strain msn5, stronger effect = lower value 0.995 | S. cerevisiae deletion strains, locus YDR388W, stronger effect = lower value 1.02 | S. cerevisiae deletion strains, locus YDR392W, strain spt3, stronger effect = lower value 1.02 | S. cerevisiae deletion strains, locus YDR502C, strain sam2, stronger effect = lower value 1.01 | S. cerevisiae deletion strains, locus YEL003W, strain gim4, stronger effect = lower value 1 | S. cerevisiae deletion strains, locus YEL037C, strain rad23, stronger effect = lower value 1 | S. cerevisiae deletion strains, locus YEL061C, strain CIN8 (second series), stronger effect = lower value 1 | S. cerevisiae deletion strains, locus YEL061C, strain CIN8, stronger effect = lower value 1.01 | S. cerevisiae deletion strains, locus YER015W, strain faa2, stronger effect = lower value 1.01 | S. cerevisiae deletion strains, locus YER016W, strain bim1, stronger effect = lower value 1 | S. cerevisiae deletion strains, locus YER110C, stronger effect = lower value 1.01 | S. cerevisiae deletion strains, locus YER111C, strain swi4, stronger effect = lower value 0.996 | S. cerevisiae deletion strains, locus YER155C, strain BEM2 (second series), stronger effect = lower value 1.02 | S. cerevisiae deletion strains, locus YER155C, strain BEM2, stronger effect = lower value 1.01 | S. cerevisiae deletion strains, locus YER167W, strain BCK2, stronger effect = lower value 1.02 | S. cerevisiae deletion strains, locus YFR010W, strain ubp6, stronger effect = lower value 1.01 | S. cerevisiae deletion strains, locus YGL078C, strain dbp3, stronger effect = lower value 1.02 | S. cerevisiae deletion strains, locus YGL086W, strain mad1, stronger effect = lower value 1.04 | S. cerevisiae deletion strains, locus YGL167C, strain pmr1, stronger effect = lower value 1.01 | S. cerevisiae deletion strains, locus YGL173C, strain kem1, stronger effect = lower value 1.01 | S. cerevisiae deletion strains, locus YGL227W, strain vid30, stronger effect = lower value 1.01 | S. cerevisiae deletion strains, locus YGL240W, strain doc1, stronger effect = lower value 1.02 | S. cerevisiae deletion strains, locus YGL248W, strain PDE1, stronger effect = lower value 0.999 | S. cerevisiae deletion strains, locus YGL253W, strain hxk2, stronger effect = lower value 1.01 | S. cerevisiae deletion strains, locus YGR078C, strain PAC10, stronger effect = lower value 1.01 | S. cerevisiae deletion strains, locus YGR135W, strain pre9, stronger effect = lower value 1.04 | S. cerevisiae deletion strains, locus YGR252W, strain gcn5, stronger effect = lower value 0.991 | S. cerevisiae deletion strains, locus YHR013C, strain ard1, stronger effect = lower value 1.03 | S. cerevisiae deletion strains, locus YHR027C, strain rpn1, stronger effect = lower value 1.02 | S. cerevisiae deletion strains, locus YHR030C, strain SLT2, stronger effect = lower value 1.01 | S. cerevisiae deletion strains, locus YHR079C, strain IRE1 (second series), stronger effect = lower value 1 | S. cerevisiae deletion strains, locus YHR094C, strain hxt1, stronger effect = lower value 1.01 | S. cerevisiae deletion strains, locus YHR129C, strain ARP1, stronger effect = lower value 1.01 | S. cerevisiae deletion strains, locus YHR142W, strain chs7, stronger effect = lower value 1.02 | S. cerevisiae deletion strains, locus YHR200W, strain rpn10, stronger effect = lower value 1 | S. cerevisiae deletion strains, locus YIL066C, strain RNR3, stronger effect = lower value 1.01 | S. cerevisiae deletion strains, locus YIL073C, strain SPO22, stronger effect = lower value 1.06 | S. cerevisiae deletion strains, locus YIL125W, strain kgd1, stronger effect = lower value 1.02 | S. cerevisiae deletion strains, locus YIR030C, strain dcg1, stronger effect = lower value 1.01 | S. cerevisiae deletion strains, locus YJL092W, strain hpr5, stronger effect = lower value 1.01 | S. cerevisiae deletion strains, locus YJL095W, strain BCK1 (second series), stronger effect = lower value 1.01 | S. cerevisiae deletion strains, locus YJL095W, strain BCK1, stronger effect = lower value 1.01 | S. cerevisiae deletion strains, locus YJL115W, strain asf1, stronger effect = lower value 1 | S. cerevisiae deletion strains, locus YJL129C, strain trk1, stronger effect = lower value 1.01 | S. cerevisiae deletion strains, locus YJL134W, strain LCB3, stronger effect = lower value 1.01 | S. cerevisiae deletion strains, locus YJL154C, strain vps35, stronger effect = lower value 1.01 | S. cerevisiae deletion strains, locus YJL164C, strain tpk1, stronger effect = lower value 1.01 | S. cerevisiae deletion strains, locus YJL166W, strain qcr8, stronger effect = lower value 1.01 | S. cerevisiae deletion strains, locus YJL168C, strain set2, stronger effect = lower value 1.04 | S. cerevisiae deletion strains, locus YJL187C, strain SWE1 (second series), stronger effect = lower value 1 | S. cerevisiae deletion strains, locus YJL187C, strain SWE1, stronger effect = lower value 1 | S. cerevisiae deletion strains, locus YJR043C, strain POL32, stronger effect = lower value 1 | S. cerevisiae deletion strains, locus YKL009W, strain mrt4, stronger effect = lower value 1.03 | S. cerevisiae deletion strains, locus YKL068W, stronger effect = lower value 1 | S. cerevisiae deletion strains, locus YKL085W, strain MDH1 (second series), stronger effect = lower value 1.01 | S. cerevisiae deletion strains, locus YKL085W, strain MDH1, stronger effect = lower value 1.01 | S. cerevisiae deletion strains, locus YKL160W, strain elf1, stronger effect = lower value 1.02 | S. cerevisiae deletion strains, locus YKL190W, strain CNB1, stronger effect = lower value 1.01 | S. cerevisiae deletion strains, locus YKR001C, strain vps1, stronger effect = lower value 1.06 | S. cerevisiae deletion strains, locus YKR026C, strain gcn3, stronger effect = lower value 1.01 | S. cerevisiae deletion strains, locus YKR091W, strain srl3, stronger effect = lower value 1.01 | S. cerevisiae deletion strains, locus YLL001W, strain dnm1, stronger effect = lower value 1.01 | S. cerevisiae deletion strains, locus YLL026W, stronger effect = lower value 1.01 | S. cerevisiae deletion strains, locus YLL041C, strain sdh2, stronger effect = lower value 1.01 | S. cerevisiae deletion strains, locus YLR027C, strain aat2, stronger effect = lower value 0.998 | S. cerevisiae deletion strains, locus YLR039C, strain RIC1, stronger effect = lower value 1 | S. cerevisiae deletion strains, locus YLR058C, strain SHM2, stronger effect = lower value 1.01 | S. cerevisiae deletion strains, locus YLR102C, strain apc9, stronger effect = lower value 1.02 | S. cerevisiae deletion strains, locus YLR221C, strain rsa3, stronger effect = lower value 1.02 | S. cerevisiae deletion strains, locus YLR258W, strain gsy2, stronger effect = lower value 1.01 | S. cerevisiae deletion strains, locus YLR262C, strain YPT6 (second series), stronger effect = lower value 0.996 | S. cerevisiae deletion strains, locus YLR262C, strain YPT6, stronger effect = lower value 1.02 | S. cerevisiae deletion strains, locus YLR268W, strain sec22, stronger effect = lower value 1.04 | S. cerevisiae deletion strains, locus YLR320W, strain mms22, stronger effect = lower value 1.02 | S. cerevisiae deletion strains, locus YLR330W, strain CHS5, stronger effect = lower value 1.01 | S. cerevisiae deletion strains, locus YLR342W, strain FKS1 (second series), stronger effect = lower value 1.06 | S. cerevisiae deletion strains, locus YLR342W, strain FKS1, stronger effect = lower value 1.01 | S. cerevisiae deletion strains, locus YLR357W, strain rsc2, stronger effect = lower value 1.03 | S. cerevisiae deletion strains, locus YLR370C, strain arc18, stronger effect = lower value 1.01 | S. cerevisiae deletion strains, locus YLR371W, strain rom2, stronger effect = lower value 1.02 | S. cerevisiae deletion strains, locus YLR384C, strain iki3, stronger effect = lower value 0.996 | S. cerevisiae deletion strains, locus YLR418C, strain cdc73, stronger effect = lower value 1.01 | S. cerevisiae deletion strains, locus YML016C, strain PPZ1, stronger effect = lower value 1 | S. cerevisiae deletion strains, locus YML032C, strain rad52, stronger effect = lower value 1.02 | S. cerevisiae deletion strains, locus YML120C, strain ndi1, stronger effect = lower value 1 | S. cerevisiae deletion strains, locus YML124C, strain tub3, stronger effect = lower value 1.01 | S. cerevisiae deletion strains, locus YMR058W, strain fet3, stronger effect = lower value 1.01 | S. cerevisiae deletion strains, locus YMR078C, strain ctf18, stronger effect = lower value 1.01 | S. cerevisiae deletion strains, locus YMR125W, strain sto1, stronger effect = lower value 0.999 | S. cerevisiae deletion strains, locus YMR129W, stronger effect = lower value 0.997 | S. cerevisiae deletion strains, locus YMR205C, strain PFK2, stronger effect = lower value 1.02 | S. cerevisiae deletion strains, locus YMR223W, strain ubp8, stronger effect = lower value 0.985 | S. cerevisiae deletion strains, locus YMR231W, strain pep5, stronger effect = lower value 0.989 | S. cerevisiae deletion strains, locus YMR307W, strain GAS1, stronger effect = lower value 1 | S. cerevisiae deletion strains, locus YNL067W, strain RPL9B, stronger effect = lower value 0.995 | S. cerevisiae deletion strains, locus YNL071W, strain lat1, stronger effect = lower value 1.01 | S. cerevisiae deletion strains, locus YNL153C, strain GIM3, stronger effect = lower value 0.989 | S. cerevisiae deletion strains, locus YNL209W, strain ssb2, stronger effect = lower value 1 | S. cerevisiae deletion strains, locus YNL233W, strain BNI4, stronger effect = lower value 1.03 | S. cerevisiae deletion strains, locus YNL248C, strain rpa49, stronger effect = lower value 1.01 | S. cerevisiae deletion strains, locus YNL250W, strain rad50, stronger effect = lower value 1.02 | S. cerevisiae deletion strains, locus YNL271C, strain bni1, stronger effect = lower value 0.999 | S. cerevisiae deletion strains, locus YNL298W, strain CLA4, stronger effect = lower value 1.01 | S. cerevisiae deletion strains, locus YNL307C, strain MCK1, stronger effect = lower value 1.03 | S. cerevisiae deletion strains, locus YNL322C, strain KRE1 (second series), stronger effect = lower value 1.01 | S. cerevisiae deletion strains, locus YNL322C, strain KRE1, stronger effect = lower value 1.01 | S. cerevisiae deletion strains, locus YNR049C, strain mso1, stronger effect = lower value 1.02 | S. cerevisiae deletion strains, locus YNR052C, strain pop2, stronger effect = lower value 1.01 | S. cerevisiae deletion strains, locus YOL012C, strain htz1 1.47 | S. cerevisiae deletion strains, locus YOL147C, strain pex11, stronger effect = lower value 1.02 | S. cerevisiae deletion strains, locus YOR001W, strain rrp6, stronger effect = lower value 1.02 | S. cerevisiae deletion strains, locus YOR061W, strain CKA2, stronger effect = lower value 1.01 | S. cerevisiae deletion strains, locus YOR069W, strain VPS5, stronger effect = lower value 1.01 | S. cerevisiae deletion strains, locus YOR070C, strain gyp1, stronger effect = lower value 1 | S. cerevisiae deletion strains, locus YOR080W, strain dia2, stronger effect = lower value 0.999 | S. cerevisiae deletion strains, locus YOR083W, strain WHI5, stronger effect = lower value 1 | S. cerevisiae deletion strains, locus YOR106W, strain vam3, stronger effect = lower value 1.02 | S. cerevisiae deletion strains, locus YOR136W, strain idh2, stronger effect = lower value 1.05 | S. cerevisiae deletion strains, locus YOR144C, strain elg1, stronger effect = lower value 1.02 | S. cerevisiae deletion strains, locus YOR184W, strain ser1, stronger effect = lower value 1.01 | S. cerevisiae deletion strains, locus YOR265W, strain rbl2, stronger effect = lower value 1 | S. cerevisiae deletion strains, locus YOR270C, strain vph1, stronger effect = lower value 1.02 | S. cerevisiae deletion strains, locus YOR290C, strain snf2, stronger effect = lower value 1.02 | S. cerevisiae deletion strains, locus YOR316C, strain cot1, stronger effect = lower value 1.02 | S. cerevisiae deletion strains, locus YPL051W, strain arl3, stronger effect = lower value 0.995 | S. cerevisiae deletion strains, locus YPL078C, strain atp4, stronger effect = lower value 1 | S. cerevisiae deletion strains, locus YPL106C, strain sse1, stronger effect = lower value 1.02 | S. cerevisiae deletion strains, locus YPL240C, strain hsp82, stronger effect = lower value 1 | S. cerevisiae deletion strains, locus YPR119W, strain clb2, stronger effect = lower value 1.01 | S. cerevisiae deletion strains, locus YPR141C, strain kar3, stronger effect = lower value 1.01 | S. cerevisiae deletion strains, locus YPR163C, strain tif3, stronger effect = lower value 1.02 | S. cerevisiae deletion strains, locus YPR167C, strain met16, stronger effect = lower value 1.02 | S. cerevisiae deletion strains, strain wtn01, stronger effect = lower value 1.05 | S. cerevisiae strains, strain wild type, stronger effect = lower value 1.01
